Shown are actives, neighbours in structure and some others; about 8.2% of the full set was active somewhere.
KB-3-1 cytotox: KB-3-1 parental cell cytotoxicity. KB-3-1 viability, CellTiter-Glo ATP luminescence, 72 h. Potency, µM (series often up to 46.1 µM), usual class: cytotoxic. 400,000 compounds, 1.4% hits. AID 1347075; further: on the % scale 0 is the no-effect control and ±100 the full control effect; nearly all actives have a fitted effect of over 60% in size
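Parental KB-3-1 viability, qHTS format: 72 h compound exposure, 37 °C; CellTiter-Glo; media-only wells and DMSO plates as controls; concentration-effect fits on corrected data.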
SW480 rerep: inducers of DNA re-replication in SW480 colon cancer cells; SW480 DNA re-replication, Hoechst DNA content imaging, 48 h; Potency, µM (series often up to 46.1 µM), inactives show at the top dose re-replication activation, usual class: activators; 340,000 compounds, 1.8% hits; AID 624297; further: % of control where 0% means no effect; nearly all actives have a fitted effect of over 55% in size
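Quantitative HTS format with DMSO vehicle controls; 48 hr drug incubation at 37 C, then 40 min Hoechst staining and scanning imager measurement at 405 nm excitation.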
KB-V1 MDR tox: kills drug-selected multidrug resistant KB-V1 cells; Potency, µM (highest dose often 46.1 µM), hits mostly cytotoxic; KB-V1 MDR cells viability, CellTiter-Glo, 72 h; 400,000 compounds, 3.4% hits; further: on the % scale 0 is the no-effect control and ±100 the full control effect; nearly all actives have a fitted effect of over 60% in size
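In this primary screen, KB-V1 cells overexpressing P-gp are incubated with library compounds (lowest to highest concentration) for 72 h at 37 degrees C before a luminescent ATP viability read.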
ELG1 DNA repair: inhibitors of ELG1-dependent DNA repair in HEK293T cells; 330,000 compounds, 2.3% hits; AID 504467; HEK293T ELG1-luciferase reporter, luminescence, 16 h; DNA damage induced by 5-fluorouridine; Potency, µM (highest dose often 46.1 µM), inactives show at the highest dose activity change, negative = inhibition, actives largely listed as inhibitors; further: on the % scale 0 is the no-effect control and ±100 the full control effect; nearly all actives have a fitted effect of over 55% in size
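Luminescence from the luciferase reporter, measured 30 min after ONE-Glo reagent at room temperature, was the read-out. Beforehand, 2,000 cells per well were exposed for 16 hr at 37 °C to 5-fluorouridine together with compound or vehicle.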
MCF10A rereplic: induces DNA re-replication in MCF 10a normal breast cells | MCF 10A DNA re-replication, Hoechst nuclear intensity, 48 h | Potency, µM (top dose mostly 46.1 µM), for inactives: top-dose activity, positive = re-replication, actives largely listed as activators | 350,000 compounds, 2.9% hits; further: % of control where 0% means no effect; nearly all actives have a fitted effect of over 50% in size
The depositor's hits bear a star. The call rests on the fitted dose curve; in most records, active means well fitted curve in the direction sought with a large enough effect; inconclusive means small, poorly fitted or top-dose-only effect, or another doubt; inactive means no such curve, though single readings can be large; an effect the other way counts as inactive or inconclusive. Potency means the concentration at half of the fitted maximal effect.

CCCCn1c(N)c(N(CCOC)C(=O)CSc2nnc(-c3ccco3)n2CC)c(=O)[nH]c1=O was read as KB-3-1 cytotox inconclusive, SW480 rerep -9%, KB-V1 MDR tox inactive, ELG1 DNA repair 6% and MCF10A rereplic 6%.
`COC(=O)c1cccc(NC(=O)c2cc(OC)c(OC)c(OC)c2Br)c1` gave KB-3-1 cytotox inactive, SW480 rerep -1%, KB-V1 MDR tox inconclusive, ELG1 DNA repair 12µM* and MCF10A rereplic 5%.
CCOC(=O)c1ccccc1NC(=O)c1ccc(F)cc1 was read as KB-3-1 cytotox inactive, SW480 rerep 5%, KB-V1 MDR tox inactive and MCF10A rereplic -11%.
`Cc1ccc(C(=O)c2oc3ccccc3c2NC(=O)c2cc(-c3cc(C)ccc3O)n[nH]2)cc1` gave KB-3-1 cytotox inconclusive, SW480 rerep inconclusive, KB-V1 MDR tox inconclusive, ELG1 DNA repair inconclusive and MCF10A rereplic 1.6µM*.
For O=C(CSc1ccc2c(c1)OCCO2)N1CCN(c2ccccc2O)CC1 the results were KB-3-1 cytotox inconclusive, SW480 rerep -1%, KB-V1 MDR tox inconclusive, ELG1 DNA repair inconclusive and MCF10A rereplic 9%.
CC(C)(C)OC(=O)C[C@@H]1C/C=C\C[C@H](CC(=O)N[C@H](CO)Cc2ccccc2)C(=O)N[C@@H](Cc2c[nH]c3ccccc23)COC1=O was read as KB-3-1 cytotox inactive, SW480 rerep -2%, KB-V1 MDR tox inactive, ELG1 DNA repair -28% and MCF10A rereplic -1%.
Screening CCOC(=O)N1CCN(Cc2nc3cc(NC(=O)C(C)C)ccc3n2C(C)C)CC1 returned KB-3-1 cytotox 0.65µM* and KB-V1 MDR tox inactive.
